Data taken from PubChem BioAssay (Tox21).
Several values for one entry are separate records, joined by “and”; a condition that tells them apart may be missing. Equal entries are not always repeated. A number with no mark means an inactive call. A call without a number means that no potency is given here. Activity calls are given as the source filed them. Calls come from the whole dose curve; as a rule, active = well fitted activation curve with a large enough effect in the repeat runs; inconclusive = weak or mixed curves; inactive = flat fitted curve, though single readings scatter.

These compounds were tested against KiSS-1 receptor (Homo sapiens) (UniProt Q969F8) (assay: Human kisspeptin (KISS1R) small molecule agonists, calcium flux assay in KISS1R-HEK293 cells (AID 1920064)). Conditions: KISS1R-HEK293, calcium flux fluorescence, agonist; series mostly up to 76.8 µM.
KiSS-1 receptor (Homo sapiens), sequence (Q969F8 whole entry, looked up): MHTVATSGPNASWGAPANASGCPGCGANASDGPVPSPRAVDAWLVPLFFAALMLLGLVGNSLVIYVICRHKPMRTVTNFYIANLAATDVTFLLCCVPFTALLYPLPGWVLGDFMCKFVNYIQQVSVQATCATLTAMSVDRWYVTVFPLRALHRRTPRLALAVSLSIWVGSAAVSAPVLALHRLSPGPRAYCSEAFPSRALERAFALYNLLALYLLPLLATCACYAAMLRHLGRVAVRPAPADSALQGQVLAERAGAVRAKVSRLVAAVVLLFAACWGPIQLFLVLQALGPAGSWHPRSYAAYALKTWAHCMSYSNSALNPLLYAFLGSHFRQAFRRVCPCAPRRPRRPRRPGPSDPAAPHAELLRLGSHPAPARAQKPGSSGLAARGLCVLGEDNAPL
Source text: National Center for Advancing Translational Sciences [NCATS]
Division of Preclinical Innovation [DPI]
U.S. Environmental Protection Agency [EPA]
National Institutes of Environmental Health Sciences [NIEHS]
National Toxicology Program [NTP]
U.S. Food and Drug Administration [FDA]
Kisspeptin and its receptor KISS1R play key roles in mammalian reproduction due to their involvement in the onset of puberty and control of the hypothalamic-pituitary-gonadal axis such as regulates GnRH release from the hypothalamus. The kisspeptin/KISS1R system also plays a direct role in peripheral organs (including the ovary, testis, uterus, and placenta) and is implicated in reproductive diseases such as miscarriage and polycystic ovary syndrome (PCOS). Abnormal KISS1R activity is associated with abnormal puberty, infertility, endometriosis, and hormone-dependent tumors. The KISS1 receptor (KISS1R, also called GPR54), a G-protein-coupled receptor (GPCR), acts (through phospholipase C) to increase intracellular inositol trisphosphate and then release intracellular calcium stores. Cell-based KISS1R-HEK293 assay is using HEK293 cells that have been genetically engineered to express the human KISS1R, which activity can be measured by calcium signaling. A compound/drug can activate (agonist) KISS1R that can be monitored by levels of intracellular calcium.
KISS1R-HEK293 cells developed by Codex Corp contain human KISS1R gene, which was stably integrated into HEK 293 cells. The compound activation can be detected by fluorescence intensity via calcium flux assay. This cell line has been used to screen the Tox21 10K compound library to identify agonists of KISS1R.
KISS1R-Hek293 cells were dispensed at 1500 cells/4uL/well in 1536-well black wall/clear bottom plates using a multidrop dispenser. After the assay plates were incubated at a 37 C/5% CO2 incubator for 18 hours, 4 microL of Calcium Dye Solution was added to each well. The plates were incubated at 37 C for 1 hour. And then 23 nL of compounds dissolved in DMSO, positive controls, or DMSO only was transferred to the assay plate by a pin tool station. The fluorescence intensity in the plates was measured using FDSS 7000EX kinetic plate reader with a filter set of Ex/Em=480/540 for 3 min at 1 sec intervals. Each test compound was measured at 15 concentrations and in triplicates.
Potency is the fitted concentration of half-maximal effect.

SMILES | Potency | activation
c1ccc2sc(SN(C3CCCCC3)C3CCCCC3)nc2c1 | inactive | –
O=C1NC(=O)[C@@H]2CC=CC[C@H]12 | inactive | –
CC1(CN2CCC(n3c(=O)[nH]c4ccccc43)CC2)OCc2ccccc2-n2cccc21 (stereo not given) | inactive | –
O=C1C=CC(=O)N1 | inactive | –
CCCC(=O)O[C@]1(C(=O)COC(=O)CC)CC[C@H]2[C@@H]3CCC4=CC(=O)CC[C@]4(C)[C@H]3[C@@H](O)C[C@@]21C | – | -0.661% [at 15.8 µM]
CCCCN(CCC(=O)OCC)C(C)=O | inactive | –
COC(C)(C)OC | inactive | –
CN(C)CCOc1ccccc1Cc1ccccc1 | inactive | –
CC(CSC(=O)c1ccccc1)C(=O)N1C[C@@H](Sc2ccccc2)C[C@H]1C(=O)O (stereo not given in full) | – | -0.676% [at 15.8 µM]
CO[C@]1(NC(=O)CSC(F)F)C(=O)N2C(C(=O)O)=C(CSc3nnnn3CCO)CO[C@H]21 | inactive | –
CC1=C(/C=C/C(C)=C/C=C/C(C)=C\C=O)C(C)(C)CCC1 | inactive | –
CCC(=O)c1ccc2c(c1)N(CCCN(C)C)c1ccccc1S2 | inactive | –
O=S(=O)(O)c1ccc(Nc2nc(Nc3ccc(/C=C/c4ccc(Nc5nc(Nc6ccc(S(=O)(=O)O)cc6)nc(N(CCO)CCO)n5)cc4S(=O)(=O)O)c(S(=O)(=O)O)c3)nc(N(CCO)CCO)n2)cc1 | inactive | –
c1ccc(-c2ccccn2)nc1 | inactive | –
CN(C(=O)CN(CCO)CC(=O)N(C)C(C)(C)Cc1ccccc1)C(C)(C)Cc1ccccc1 | inactive | –
NCCc1ccn[nH]1 | inactive | –
O=C(Oc1ccccc1)c1cccc(C(=O)Oc2ccccc2)c1 | inactive | –
CCOC(=O)Nc1ccc2c(c1)N(C(=O)CCN1CCOCC1)c1ccccc1S2 | inactive | –
CCc1ccc(O)c(C(C)(C)C)c1 | inactive | –
Cc1cc(C2CCCCC2)n(O)c(=O)c1 | inactive | –

SMILES | Potency | activation
CCCOC(=O)CC | inactive | –
CCN(C(=O)N(CC)c1ccccc1)c1ccccc1 | inactive | –
CCc1cc(C(C)(C)C)c(O)c(C(C)(C)C)c1 | inactive | –
Cc1cc2nc3c(=O)[nH]c(=O)nc-3n(C[C@H](O)[C@H](O)[C@H](O)CO)c2cc1C | 24.3 µM (active) and 22.8 µM (active) | –
CC(C)NC(=O)NC(C)C | inactive | –
Cn1cc(C(=O)[C@@H]2CCc3nc[nH]c3C2)c2ccccc21 | inactive | –
O=C(OC[C@H]1O[C@@H](OC(=O)c2cc(O)c(O)c(OC(=O)c3cc(O)c(O)c(O)c3)c2)[C@H](OC(=O)c2cc(O)c(O)c(OC(=O)c3cc(O)c(O)c(O)c3)c2)[C@@H](OC(=O)c2cc(O)c(O)c(OC(=O)c3cc(O)c(O)c(O)c3)c2)[C@@H]1OC(=O)c1cc(O)c(O)c(OC(=O)c2cc(O)c(O)c(O)c2)c1)c1cc(O)c(O)c(OC(=O)c2cc(O)c(O)c(O)c2)c1 | – | -0.551% [at 15.8 µM]
O=C(c1ccccc1)c1cc(Cl)ccc1O | inactive | –
Cc1nc2sccn2c(=O)c1CCN1CCC(=C(c2ccc(F)cc2)c2ccc(F)cc2)CC1 | inactive | –
CN(C)c1ccc(C2(c3ccc(N(C)C)cc3)OC(=O)c3cc(N(C)C)ccc32)cc1 | inactive | –
NC(N)=NCCC[C@H](N)C(=O)O | – | -0.0198% [at 6.97 µM]
CC1CCC(CO)CC1 (stereo not given) | inactive | –
Cn1c(=O)c2c(ncn2CCO)n(C)c1=O | inactive | –
C=CC(=O)OCCn1c(=O)n(CCOC(=O)C=C)c(=O)n(CCOC(=O)C=C)c1=O | inactive | –
Nc1ccc([N+](=O)[O-])c(N)c1 | inactive | –
CC(C)C(C)(C)C(C)(C)C(C)(C)S | inactive | –
C=C[C@](C)(O)CC[C@@H]1[C@@]2(C)CCCC(C)(C)[C@@H]2CC[C@@]1(C)O | inactive | –
Cc1cc(C(C#N)c2ccc(Cl)cc2)c(Cl)cc1NC(=O)c1cc(I)cc(I)c1O (stereo not given) | inactive | –
C/C(=C(/OCCOc1ccc(Cl)cc1)c1ccc(Cl)cc1Cl)n1ccnc1 | inactive | –
CCc1nn(CCCN2CCN(c3cccc(Cl)c3)CC2)c(=O)n1CCOc1ccccc1 | inactive | –
